# Values joined by “and” are separate entries in the source; they are usually repeats but may differ in a detail not shown here. Equal entries are not always repeated. Records with an inconclusive call do not appear. Some compounds were tested as several samples or in several runs, with calls that do not always agree. Active and inactive are the calls of the source. How the source made its calls: active means hit-call score of the fitted dose curve at least 0.9, where 1 is the maximum; inconclusive means response in the unintended direction; inactive means score below 0.9.
# Key:
# [1] = ACEA_AR_agonist_AUC_viability: ACEA Biosciences xCELLigence Real-Time Cell Analysis on Androgen Receptor Agonism for Viability (AID 2283775);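 on AC50: viability read 80 hours after compound addition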
# Summary of the method: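 Viability endpoint from xCELLigence impedance in 22Rv1 prostate cells at 80 h. Eight-point series, 100 uM maximum final.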
# [2] = ACEA_AR_antagonist_AUC_viability: ACEA Biosciences xCELLigence Real-Time Cell Analysis on Androgen Receptor Antagonism for Viability (AID 2283776);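 further: 22Rv1 human prostate cancer cells growing on impedance electrode plates; area under impedance growth curve at 80 h after dosing as viability; hits lower the growth signal relative to DMSO meaning cytotoxicity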
# Summary of the method: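 Viability endpoint from label-free cell-index monitoring: 22Rv1 cultures treated with an eight-point 1:4 dilution series starting at 100 uM final, AUC at 80 h fitted against DMSO.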
# [3] = ACEA_ER_AUC_viability: ACEA Biosciences xCELLigence Real-Time Cell Analysis on Estrogen Receptor Agonism for Viability (AID 2283782);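 further: hit means loss of impedance signal meaning reduced cell growth or viability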
# Summary of the method: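 Read-out: real-time electrical impedance (RT-CES) area under curve, loss of signal taken as reduced viability, normalized to DMSO baseline. T-47D cells, charcoal-stripped serum medium, compounds up to 100 uM final, continuous exposure, 80 h.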
# [4] = system: frog Estrogen Receptor (ESR2), gene 100174814; experiment: ATG_frER2_XSP1: Attagene TRANS-FACTORIAL Multi-Species (XSP1) HepG2 Assay for frog Estrogen Receptor (ESR2) (AID 2283774)
# Summary of the method: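 HepG2, transient MRTU transfection (GAL4-UAS reporters, exogenous NR-Gal4 chimeras); 24 h compound exposure; 3 nM 6α-fluorotestosterone co-added; total RNA → RT-PCR → 6-FAM primer extension → HpaI → CE. Positive direction vs DMSO.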
# [5] = system: frog Estrogen Receptor (ESR1), gene 398734; experiment: ATG_frER1_XSP1: Attagene TRANS-FACTORIAL Multi-Species (XSP1) HepG2 Assay for frog Estrogen Receptor (ESR1) (AID 2283777)
# Summary of the method: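 Transient MRTU transfection, HepG2 (human liver); 24 h dosing, 3 nM 6α-fluorotestosterone co-added; RNA → RT-PCR → 6-FAM labeling → CE; upward activity vs DMSO.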
# [6] = target: chicken Estrogen Receptor (ESR1), ESR1 (gene 396099) (UniProt P06212); experiment: ATG_chERa_XSP1: Attagene TRANS-FACTORIAL Multi-Species (XSP1) HepG2 Assay for chicken Estrogen Receptor (ESR1) (AID 2283779)
# chicken Estrogen Receptor (ESR1), ESR1 (gene 396099), sequence (P06212 whole entry, looked up, the tested form may be a part): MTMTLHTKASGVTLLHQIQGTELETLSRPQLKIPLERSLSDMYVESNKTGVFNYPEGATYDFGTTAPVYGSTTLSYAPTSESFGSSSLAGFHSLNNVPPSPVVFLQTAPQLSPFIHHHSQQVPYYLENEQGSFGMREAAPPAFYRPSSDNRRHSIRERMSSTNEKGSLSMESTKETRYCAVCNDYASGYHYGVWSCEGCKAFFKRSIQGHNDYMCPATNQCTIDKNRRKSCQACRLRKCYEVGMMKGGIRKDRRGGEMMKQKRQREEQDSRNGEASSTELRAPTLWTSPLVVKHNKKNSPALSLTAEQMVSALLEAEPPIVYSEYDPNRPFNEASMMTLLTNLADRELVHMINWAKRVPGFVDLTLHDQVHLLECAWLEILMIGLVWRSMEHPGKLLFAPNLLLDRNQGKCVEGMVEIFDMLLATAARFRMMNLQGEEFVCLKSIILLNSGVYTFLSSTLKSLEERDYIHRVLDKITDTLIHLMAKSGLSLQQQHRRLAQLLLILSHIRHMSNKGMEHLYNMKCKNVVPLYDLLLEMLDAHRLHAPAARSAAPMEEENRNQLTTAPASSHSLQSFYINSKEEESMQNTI
# Summary of the method: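 Read-out: fluorescent reporter mRNA fragments resolved by capillary electrophoresis after RT-PCR and HpaI digestion. Transfected HepG2 cells carried chimeric NR-Gal4 constructs, were dosed 24 h with 3 nM 6-alpha-fluorotestosterone added, and activity was fitted upward relative to DMSO.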
# [7] = target: Estrogen receptor (Homo sapiens) (UniProt P03372); experiment: ATG_hERa_XSP1: Attagene TRANS-FACTORIAL Multi-Species (XSP1) HepG2 Assay for human Estrogen Receptor (ESR1) (AID 2283780)
# Estrogen receptor (Homo sapiens), sequence (P03372 whole entry, looked up, the tested form may be a part): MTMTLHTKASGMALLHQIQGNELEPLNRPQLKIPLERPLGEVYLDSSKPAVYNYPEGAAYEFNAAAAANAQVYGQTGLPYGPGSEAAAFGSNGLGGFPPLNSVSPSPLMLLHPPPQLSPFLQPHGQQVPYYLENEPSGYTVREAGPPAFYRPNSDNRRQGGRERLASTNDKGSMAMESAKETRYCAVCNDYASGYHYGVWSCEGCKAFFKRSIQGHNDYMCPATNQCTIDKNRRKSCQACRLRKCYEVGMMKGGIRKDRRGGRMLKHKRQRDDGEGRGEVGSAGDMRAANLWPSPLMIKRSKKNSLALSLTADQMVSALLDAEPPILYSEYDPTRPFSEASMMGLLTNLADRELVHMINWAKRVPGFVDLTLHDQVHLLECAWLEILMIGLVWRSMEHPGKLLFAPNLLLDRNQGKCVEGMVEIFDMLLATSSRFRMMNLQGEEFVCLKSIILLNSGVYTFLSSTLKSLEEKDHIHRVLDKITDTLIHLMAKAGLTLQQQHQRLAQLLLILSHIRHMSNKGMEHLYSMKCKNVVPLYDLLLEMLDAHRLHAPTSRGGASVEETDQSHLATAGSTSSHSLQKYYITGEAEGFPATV
# Summary of the method: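 Reporter transcripts from multiplexed GAL4-UAS units driven by NR-Gal4 chimeras in transiently transfected HepG2 were measured by RT-PCR with capillary electrophoresis 24 h post-dose, with 3 nM 6-alpha-fluorotestosterone present; gain-of-signal relative to DMSO.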
# [8] = system: turtle Estrogen Receptor (ESR1), gene 101933533; experiment: ATG_trERa_XSP1: Attagene TRANS-FACTORIAL Multi-Species (XSP1) HepG2 Assay for turtle Estrogen Receptor (ESR1) (AID 2283781)
# Summary of the method: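 Transfect HepG2 with reporter units → dose chemical 24 h (medium has 3 nM 6-alpha-fluorotestosterone) → isolate RNA, RT-PCR → FAM primer extension, HpaI digest → capillary electrophoresis; gain of signal vs DMSO.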
# AR (gene 367) = AR (gene 367) (UniProt P10275); experiment: ACEA_AR_agonist_80hr: ACEA Biosciences xCELLigence Real-Time Cell Analysis on Androgen Receptor Agonism for Proliferation (AID 2283783);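 further: hits increase impedance growth signal above DMSO baseline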
# AR (gene 367), sequence (P10275 whole entry, looked up): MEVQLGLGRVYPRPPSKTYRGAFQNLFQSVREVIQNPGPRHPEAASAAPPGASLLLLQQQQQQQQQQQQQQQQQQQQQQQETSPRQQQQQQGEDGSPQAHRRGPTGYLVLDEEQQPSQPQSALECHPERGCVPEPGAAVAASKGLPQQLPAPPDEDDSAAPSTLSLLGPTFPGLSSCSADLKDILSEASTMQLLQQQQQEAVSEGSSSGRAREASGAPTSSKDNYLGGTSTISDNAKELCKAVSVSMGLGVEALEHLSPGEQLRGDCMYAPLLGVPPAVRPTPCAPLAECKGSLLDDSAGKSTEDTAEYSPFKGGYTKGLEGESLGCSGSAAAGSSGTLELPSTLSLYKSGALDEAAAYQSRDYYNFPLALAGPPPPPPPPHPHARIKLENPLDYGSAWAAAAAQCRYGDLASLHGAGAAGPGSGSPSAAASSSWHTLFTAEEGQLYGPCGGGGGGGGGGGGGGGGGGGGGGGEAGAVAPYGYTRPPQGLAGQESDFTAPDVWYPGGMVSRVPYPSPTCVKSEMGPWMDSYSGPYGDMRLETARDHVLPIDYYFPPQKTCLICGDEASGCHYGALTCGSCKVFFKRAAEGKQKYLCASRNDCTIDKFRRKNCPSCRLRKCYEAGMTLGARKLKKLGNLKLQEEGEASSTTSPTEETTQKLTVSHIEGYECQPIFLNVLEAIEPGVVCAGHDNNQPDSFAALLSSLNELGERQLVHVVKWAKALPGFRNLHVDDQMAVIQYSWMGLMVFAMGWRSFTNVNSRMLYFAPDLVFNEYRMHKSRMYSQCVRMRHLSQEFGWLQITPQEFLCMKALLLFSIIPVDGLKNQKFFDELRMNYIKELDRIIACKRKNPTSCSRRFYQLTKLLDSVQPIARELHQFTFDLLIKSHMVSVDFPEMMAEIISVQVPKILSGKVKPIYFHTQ
# Summary of the method: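 Impedance (RT-CES) growth signal at 80 h post-dose; 22Rv1 cells, 8-pt 1:4 series, top 100 uM final, DMSO ≤0.5%; duplicate plates; gain-of-signal fit relative to DMSO baseline.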
# [9] = system: zebrafish Estrogen Receptor (ESR2A), gene 317734; experiment: ATG_zfER2a_XSP1: Attagene TRANS-FACTORIAL Multi-Species (XSP1) HepG2 Assay for zebrafish Estrogen Receptor (ESR2A) (AID 2283778)
# Summary of the method: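 Transient transfection of HepG2 (human liver) with MRTU constructs; chemical dosing for 24 h; medium contained 3 nM 6-alpha-fluorotestosterone to partly stimulate AR. RT-PCR/CE fluorescence of reporter transcripts; positive direction vs DMSO.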
smiles,measurement,setting,value
CNC(=O)Oc1cccc(N=CN(C)C)c1,outcome,[1],inactive
same,outcome,[2],inactive
same,AC50,[3],50.5 µM (active)
CCCN(CCC)c1c([N+](=O)[O-])cc(C(F)(F)F)cc1[N+](=O)[O-],AC50,[4],33.1 µM (active)
same,AC50,[1],80.7 µM (active)
same,AC50,[2],50 µM (active)
same,AC50,[5],7.74 µM (active)
same,AC50,[6],27.2 µM (active)
same,outcome,[7],inactive
same,AC50,[8],27.9 µM (active)
same,outcome,AR (gene 367),inactive
COP(=S)(OC)Oc1ccc(SC)c(C)c1,AC50,[4],11.8 µM (active)
same,outcome,[1],inactive
same,AC50,[2],33.5 µM (active)
same,AC50,[5],5.04 µM (active)
same,AC50,[9],45.9 µM (active)
same,AC50,[6],25.6 µM (active)
same,AC50,[7],26.5 µM (active)
same,AC50,[8],26.6 µM (active)
same,outcome,[3],inactive
Oc1ccc(Cl)cc1Cc1ccccc1,AC50,[4],2.69 µM (active)
same,AC50,[1],18.2 µM (active)
same,AC50,[2],13.8 µM (active)
same,AC50,[5],2.63 µM (active)
same,outcome,[9],inactive
same,outcome,[6],inactive
same,AC50,[8],2.74 µM (active)
same,AC50,[3],18.3 µM (active) [middle of 9 runs]
same,outcome,AR (gene 367),inactive
CC1(C)C(C=C(Cl)Cl)C1C(=O)OC(C#N)c1ccc(F)c(Oc2ccccc2)c1 (stereo not drawn),AC50,[4],27 µM (active)
same,AC50,[1],67.2 µM (active)
same,AC50,[2],30.1 µM (active)
same,AC50,[5],13.9 µM (active)
same,outcome,[9],inactive
same,AC50,[6],27.5 µM (active)
same,outcome,[7],inactive
same,AC50,[8],27.5 µM (active)
same,AC50,[3],74.3 µM (active)
O=S(=O)(O)C(F)(F)C(F)(F)C(F)(F)C(F)(F)C(F)(F)C(F)(F)C(F)(F)C(F)(F)F,AC50,[4],49.8 µM (active)
same,AC50,[1],50 µM (active)
same,outcome,[1],inactive
same,AC50,[2],31.4 µM (active) and 67.5 µM (active)
same,AC50,[5],84 µM (active)
same,AC50,[3],80 µM (active)
same,outcome,[3],inactive
ClC1C(Cl)C(Cl)C(Cl)C(Cl)C1Cl (stereo not drawn),outcome,[1],inactive
same,AC50,[2],37.8 µM (active)
same,outcome,[2],inactive
same,AC50,[3],60.1 µM (active)
same,outcome,[3],inactive
O=C(Nc1ccccc1)Nc1cnns1,AC50,[1],28.6 µM (active)
same,AC50,[2],50 µM (active)
same,outcome,[3],inactive
N#CN,outcome,[1],inactive
same,outcome,[2],inactive
same,outcome,[3],inactive
CC(C)N(C(=O)COc1nnc(C(F)(F)F)s1)c1ccc(F)cc1,AC50,[1],21.4 µM (active)
same,AC50,[2],50 µM (active)
CCC(C)(NC(=O)c1cc(Cl)c(C)c(Cl)c1)C(=O)CCl (stereo not drawn),AC50,[1],26.5 µM (active)
same,AC50,[2],22 µM (active)
same,AC50,[3],9.16 µM (active)
O=C(O)C(F)(F)C(F)(F)C(F)(F)C(F)(F)C(F)(F)C(F)(F)C(F)(F)F,outcome,[1],inactive
same,AC50,[2],37.7 µM (active)
same,outcome,[2],inactive
same,outcome,[3],inactive
CCOCN(C(=O)CCl)c1c(C)cccc1CC,AC50,[4],77.1 µM (active)
same,AC50,[1],50 µM (active)
same,AC50,[2],40.9 µM (active)
same,outcome,[6],inactive
same,outcome,[7],inactive
same,AC50,[3],79.5 µM (active)
O=C(O)CCCOc1ccc(Cl)cc1Cl,outcome,[1],inactive
same,outcome,[2],inactive
same,outcome,[3],inactive
O=[N+]([O-])/N=C1\NCCN1Cc1ccc(Cl)nc1,outcome,[1],inactive
same,outcome,[2],inactive
O=C(NC(=O)c1c(F)cccc1F)Nc1ccc(OC(F)(F)C(F)OC(F)(F)F)c(Cl)c1 (stereo not drawn),outcome,[1],inactive
same,outcome,[2],inactive
CCOC1Oc2ccc(OS(C)(=O)=O)cc2C1(C)C (stereo not drawn),AC50,[1],25.7 µM (active)
same,AC50,[2],25.6 µM (active)
Oc1cc(Cl)ccc1Oc1ccc(Cl)cc1Cl,AC50,[4],7.05 µM (active)
same,AC50,[1],17.3 µM (active)
same,AC50,[2],12.9 µM (active)
same,outcome,[5],inactive
same,AC50,[9],4.96 µM (active)
same,outcome,[6],inactive
same,AC50,[8],5.85 µM (active)
same,AC50,[3],21.9 µM (active) [middle of 6 runs]
CCN(CC)C(=O)SCc1ccc(Cl)cc1,AC50,[1],62.2 µM (active)
same,AC50,[2],65.8 µM (active)
same,AC50,[3],75.9 µM (active)
CC(C)(C)C(O)C(Oc1ccc(Cl)cc1)n1cncn1 (stereo not drawn),outcome,[1],inactive
same,AC50,[2],39.9 µM (active)
same,outcome,[3],inactive
O=S1OCC2C(CO1)C1(Cl)C(Cl)=C(Cl)C2(Cl)C1(Cl)Cl (stereo not drawn),AC50,[4],10 µM (active)
same,AC50,[1],23.1 µM (active)
same,AC50,[2],17.2 µM (active)
same,outcome,[5],inactive
same,outcome,[6],inactive
same,AC50,[7],1.98 µM (active)
same,AC50,[8],1.98 µM (active)
same,AC50,[3],71.8 µM (active)
same,outcome,AR (gene 367),inactive
CCCN(CCOc1c(Cl)cc(Cl)cc1Cl)C(=O)n1ccnc1,outcome,[4],inactive
same,AC50,[1],37.3 µM (active)
same,AC50,[2],57.1 µM (active)
same,outcome,[6],inactive
same,AC50,[3],74.9 µM (active)
CCC(C)(C)C(=O)OC1=C(c2ccc(Cl)cc2Cl)C(=O)OC12CCCCC2,AC50,[1],81.9 µM (active)
same,outcome,[2],inactive
same,AC50,[3],12.3 µM (active)
CNC(=O)/C=C(\C)OP(=O)(OC)OC,outcome,[2],inactive
COc1nn(CSP(=S)(OC)OC)c(=O)s1,AC50,[1],78.7 µM (active)
same,AC50,[2],92.6 µM (active)
same,outcome,[3],inactive
CC[C@H](C)[C@H]1O[C@]2(C=C[C@@H]1C)C[C@@H]1C[C@@H](C/C=C(\C)[C@@H](O[C@H]3C[C@H](OC)[C@@H](O[C@H]4C[C@H](OC)[C@@H](O)[C@H](C)O4)[C@H](C)O3)[C@@H](C)/C=C/C=C3\CO[C@@H]4[C@H](O)C(C)=C[C@@H](C(=O)O1)[C@]34O)O2 (tested in a mixture with another compound),AC50,[1],4.08 µM (active)
same,AC50,[2],4.93 µM (active)
same,AC50,[3],6.89 µM (active)
